This is an account of results in PubChem BioAssay AID430 (Sanford-Burnham Center for Chemical Genomics, 2006).

Each structure is given as a SMILES string. Out of some 63,000 compounds screened, about 1,100 (1.7%) were called active. No stated cut-off is given here; in the data, active means cytotoxicity above about 50%; inactive means the rest. The sample as a whole holds a higher share of actives than the screen did. Entries with a potency or affinity are not part of this list.

The test can be described thus: HPDE-C7 pancreatic duct cell viability loss – fluorescence, HTS (AID 430).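 Further: cells exposed to compound for 48 hours before viability readout; 0% = vehicle and 100% = reference cytotoxic drug.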 The conditions noted are these: HPDE-C7 pancreatic duct cells viability, at 10 µM, stronger effect = higher value.
As to `Cc1ccc2[nH]c3c(c2c1)CCC3=O`, the cytotoxicity was -7.5% (inactive).
Then `CC(C)(C)c1ccccc1OCC(=O)NCCC(=O)O`, with -12.2% (inactive); and `COC(=O)c1ccccc1NC(=O)Cn1cc2c(n1)CCC(C)C2` (configuration not stated), with -7.1% (inactive).
Under `COc1cccc(-n2ccnc2SCC(=O)Nc2cc(OC)ccc2OC)c1` stands -21% (inactive); under `C=CCn1c2ccccc2c2nnc(SCCCn3c(=O)[nH]c4ccccc43)nc21`, 89.5% (active); under `Cc1cc(C)nc(Nc2n[nH]c(-c3ccccc3Br)n2)n1`, -1.8% (inactive).
For the compound `c1coc(-c2nc3ccccc3nc2-c2ccco2)c1`, the cytotoxicity is -5.7% (inactive).
Under `CC(=O)C1=C(C)NC(SCC(=O)c2ccc(Cl)c(Cl)c2)=C(C#N)C1c1ccco1` (configuration not stated) stands 75.6% (active); under `COc1ccc(S(=O)(=O)Nc2cccc(Cl)c2)cc1OC`, 13.9% (inactive); under `COc1ccc(-c2nc(C(N)=O)c3[nH]c(=O)n(-c4ccccc4OC)c3n2)c(OC)c1`, -6.2% (inactive).
Then `NC(=O)c1ccsc1NC(=O)COC(=O)c1ccccc1NCc1ccco1`, with 0.6% (inactive).
As to `N#Cc1c(-c2ccccc2)nc(SCc2nc(N)nc(N3CCCCC3)n2)[nH]c1=O`, the cytotoxicity is 9.2% (inactive).
Then `O=C(CN1CCN(CCOCCO)CC1)N1c2ccccc2Sc2ccc(Cl)cc21`, with -24.7% (inactive); and `O=C(CCN1CCN(CCC(=O)c2ccccc2)CC1)c1ccccc1`, with -22.9% (inactive).
Then `O=C(Nc1ccccc1N1CCCC1)c1ccc(Br)o1`, with 1.2% (inactive); and `CN1/C(=C\C(=O)C(F)F)C(C)(C)c2ccccc21`, with -24.8% (inactive).
Then `CCn1c(=O)cc(SCC(=O)Nc2ccc3c(c2)OCO3)c2ccccc21`, with 0.7% (inactive); and `CCOC(=O)c1sc(NC(=O)CSc2nnc(-c3ccco3)n2CC)c(C(=O)OCC)c1C`, with 31.5% (inactive).
For `CCOC(=O)C1=C(N)n2c(s/c(=C/c3ccco3)c2=O)=C(C(=O)OC)C1c1ccco1` (configuration not stated), the cytotoxicity was 75.9% (active).
Under `N#CC1=C(N)Oc2nc(-c3ccccc3)[nH]c2C1c1cccnc1` (configuration not stated) stands 3.4% (inactive); under `FC(F)(F)c1cc(-c2cccs2)nc(N2CCOCC2)n1`, -7.3% (inactive); under `Cc1cc(C)n(-c2nnc(C)n2/N=C/c2cc(Br)ccc2OCc2ccccc2)n1`, 57.6% (active).
Under `Cn1cccc1Cc1nnc(SCC(=O)NCC2CCCO2)n1-c1ccc(F)cc1` (configuration not stated) stands 0.9% (inactive); under `COc1ccc(-n2nc(C(=O)N3CCC(C#N)CC3)c3c4ccccc4n(C)c3c2=O)cc1`, -4.7% (inactive).
Under `COc1cc2c(=O)n(-c3ccc(C)cc3)c(=O)n(CC(=O)c3ccc4c(c3)OCO4)c2cc1OC` stands 6.8% (inactive).
For `O=C(CSc1nnnn1Cc1ccccc1)N1CCN(c2ccccc2)CC1`, the cytotoxicity was 7.7% (inactive).
As to `COc1cc(NC(=O)Cc2nn(C)c(=O)c3ccccc23)cc(OC)c1`, the cytotoxicity was 19.8% (inactive).
Then `Cc1ccccc1-n1c(N)cc(=O)[nH]c1=S`, with -2.2% (inactive).
Under `Cc1ccc(C2CC(=O)NC(SCc3ccccc3)=C2C#N)o1` (configuration not stated) stands 10.6% (inactive); under `N#C/C(C(N)=O)=c1/ccc2c(c1)N1C3=C(CCCC3)CC3CCCCC31N=2` (configuration not stated), 77.9% (active); under `CC(NS(=O)(=O)c1ccc(Br)cc1)C(c1cccs1)N1CCN(C)CC1` (configuration not stated), -8.4% (inactive).
As to `O=C(Cc1cccs1)Nc1ccc(NC(=O)c2ccco2)cc1`, the cytotoxicity was -14.5% (inactive).
Then `CCOC(=O)C1CCCN(C(=O)CCC(=O)Nc2ccc3nc(N4CCOCC4)cc(C)c3c2)C1` (configuration not stated), with 9.9% (inactive); and `CCn1c(N2CCC(Cc3ccccc3)CC2)nc2c1c(=O)[nH]c(=O)n2C`, with -25.9% (inactive); and `Cc1ccccc1NC(=O)N1CCCC(c2nc(-c3ccc(C(C)C)cc3)no2)C1` (configuration not stated), with 33.3% (inactive).
Then `CCNC(=O)CSc1nc2ccccc2c(=O)n1OC`, with -1% (inactive).
With `O=C(c1ccc(Br)s1)N1CCN(Cc2ccc3c(c2)OCO3)CC1`, the cytotoxicity is 11.8% (inactive).
Then `Cc1nc2ccc(S(=O)(=O)NCC(=O)N3CCC(C)CC3)cc2s1`, with -1% (inactive); and `Nc1c(C(=O)NCCN2CCOCC2)c2nc3ccccc3nc2n1CCc1ccccc1`, with 7.5% (inactive); and `COc1ccc(-c2noc(CSc3nc4ccccc4c(=O)n3-c3ccccc3)n2)cc1OC`, with -10.3% (inactive).
Under `O=S(=O)(NCC1CCCO1)c1cccc2nsnc12` (configuration not stated) stands -2.4% (inactive).
Under `CCOP(=O)(c1ccc(N(C)C)cc1)C(O)c1cc(OC)c(OC)c(OC)c1` (configuration not stated) stands 5.9% (inactive); under `c1ccc(-n2nnnc2SCCCSc2nc3ccccc3s2)cc1`, 5.8% (inactive).
For the compound `CC(NC(=O)NCCCn1ccnc1)(C(F)(F)F)C(F)(F)F`, the cytotoxicity is 9.8% (inactive).
Turning to `CCN(CC)c1ccc2cc(C(=O)Nc3ccccn3)c(=O)oc2c1`, the cytotoxicity is 9.8% (inactive).
Under `COC(=O)CSc1nnc(-c2ccc(OC)cc2OC)o1` stands 3.4% (inactive).
Turning to `COC(=O)COc1ccc(S(=O)(=O)Nc2cc(OC)ccc2OC)cc1`, the cytotoxicity was -2.9% (inactive).
Then `OC(COc1c(Cl)cc(Cl)cc1Cl)CN1CCCCC1` (configuration not stated), with 7.4% (inactive); and `COc1cccc(C2=Nn3c(nnc3-c3ccccc3O)SC2)c1`, with -36.1% (inactive).
As to `COC(=O)Cn1c2ccccc2c2nc(C)sc21`, the cytotoxicity was 2.7% (inactive).
Then `N#Cc1c(SCc2ccccc2)nc(N2CCOCC2)c2c1CCCC2`, with 8.3% (inactive); and `COc1ccc2c(c1)C=CC1(O2)N(CCO)c2ccccc2C1(C)C` (configuration not stated), with 32.6% (inactive).
Then `Cn1cc(/C=N/n2cnc3scc(-c4ccccc4)c3c2=O)c2ccccc21`, with 68.4% (active); and `Cc1c(C(=O)O)[nH]c2c1C(=O)CC(c1ccccc1)C2` (configuration not stated), with -12.1% (inactive); and `O=C(OCC(=O)N1CCN(C(=O)c2ccco2)CC1)c1ccccc1C(=O)c1ccc(Cl)cc1`, with -5% (inactive).
Under `CCn1c(=O)n(CC(=O)Nc2cccc(OC)c2)c(=O)c2ccccc21` stands -12.1% (inactive); under `O=c1oc(-c2cccs2)nc2sc3c(c12)CCCCC3`, 52% (active).
Take `CCCCN(CC)S(=O)(=O)c1ccc(C(=O)Nc2nnc(-c3cccs3)o2)cc1`: the cytotoxicity is 49% (inactive).
Under `CCOc1ccc2[nH]c3c(N4CCN(c5ccccn5)CC4)ncnc3c2c1` stands 62.5% (active); under `COC(=O)c1c(-c2cccs2)csc1NC(=O)CN1CCOCC1`, -10.4% (inactive).
Under `CCc1ccc2c(COC(=O)c3n[nH]c4ccccc34)cc(=O)oc2c1` stands 8% (inactive); under `CC(=O)Nc1ccc(C(=O)CS(=O)(=O)c2ccc(C)cc2)cc1`, -17.2% (inactive); under `Cc1c(C(=O)OCC2CCCO2)[nH]c2c1C(=O)CC(c1ccco1)C2` (configuration not stated), 62.4% (active).
As for `CCN1CCN(C(C(=O)NC2CCCC2)c2ccc(Cl)cc2)CC1` (configuration not stated), the cytotoxicity is 9.1% (inactive).
On to `CCOC(=O)C1=C(N2CCCCC2)c2cc3c(n2C1=O)CCCC3`, for which the cytotoxicity was 10.1% (inactive).
As for `COCCNc1ncnc2c1cnn2-c1ccc(Cl)cc1`, the cytotoxicity is 4.6% (inactive).
`Cc1c(-c2nc(N)nc(Nc3ccccc3F)n2)oc2ccccc12`: the cytotoxicity was 15% (inactive).
Consider `Cc1ccc(C2C=C(c3ccccc3OC(F)F)Nc3ncnn32)cc1` (configuration not stated), for which the cytotoxicity is -8.7% (inactive).
As for `CCOC(=O)N1CCN(C/C(C)=C/c2ccccc2)CC1`, the cytotoxicity was -6% (inactive).
Regarding `N#Cc1nc(-c2ccc(OCc3ccc(Cl)cc3)cc2)oc1NCc1cccnc1`, the cytotoxicity is 53.4% (active).
Under `NC(=O)c1cc(-c2ccccc2)nc(N2CCOCC2)n1` stands 11.3% (inactive).
Under `CC(C)(C)c1ccccc1OCCCCCNCCO` stands 9.8% (inactive).
Turning to `Cc1ccc2c(c1)N(C(=O)CSc1nncn1C)C(C)(C)c1ssc(=S)c1-2`, the cytotoxicity was 14.3% (inactive).
Then `N#CCCCN1C(=O)C(O)(CC(=O)c2ccc3c(c2)OCCO3)c2ccccc21` (configuration not stated), with -27.8% (inactive).
Take `CC12CCC(C(N)=O)(c3nc4ccccc4nc31)C2(C)C` (configuration not stated): the cytotoxicity is -7.6% (inactive).
Turning to `COc1ccc(Cl)cc1NC(=O)N1CCN(S(C)(=O)=O)CC1`, the cytotoxicity is -6.5% (inactive).
Then `CCCCN1C(=O)C(O)(CC(=O)c2c(C)n[nH]c2C)c2cc(Br)ccc21` (configuration not stated), with 7.7% (inactive).
For the compound `CCN(CCCNC(=O)Cn1ncc2c(=O)oc3ccccc3c21)c1cccc(C)c1`, the cytotoxicity was 55.1% (active).
With `CCCn1c(CN(Cc2ccccc2)Cc2ccccc2)nc2c1c(=O)n(C)c(=O)n2C`, the cytotoxicity is -14.9% (inactive).
Under `C=CCn1c(=O)c(C(=O)Nc2ccccc2O)c(O)c2ccccc21` stands -18% (inactive); under `COCCSc1ccccc1C(=O)Nc1nncs1`, -5.4% (inactive).
`O=C(O)c1ccc(Cl)c(S(=O)(=O)NCc2ccco2)c1`: the cytotoxicity is -12.1% (inactive).
Then `C/C(CC(O)c1ccc2ccccc2n1)=N/O` (configuration not stated), with 0.7% (inactive); and `NC1=NC2(CCN(Cc3ccccc3)CC2)n2c(nc3ccccc32)N1`, with 0.8% (inactive).
Under `CCc1nccn1S(=O)(=O)c1ccc(C)c(C)c1` stands 2.1% (inactive); under `CC(NS(=O)(=O)c1ccc(OCC(=O)N2CCOCC2)c(Cl)c1)c1ccccc1` (configuration not stated), 3.2% (inactive).
Then `CCN(CC)S(=O)(=O)c1ccc(Nc2cc(C)nc3ncnn23)cc1`, with -2.7% (inactive); and `Cc1ccc(Nc2cc(C)nn2-c2nc(C)cc(=O)[nH]2)cc1`, with 102% (active); and `O=C(Nc1ccc2c(c1)OCO2)Oc1ccccc1`, with -9.1% (inactive).
Take `COc1cccc(-c2nc(CS(=O)CC(=O)NC3CC3)c(C)o2)c1` (configuration not stated): the cytotoxicity is -3% (inactive).
Under `COc1ccc(CNC(=O)c2csnn2)cc1` stands -14.5% (inactive).
Regarding `Cc1ccc(S(=O)(=O)c2cc3c(=O)n4ccccc4nc3n(Cc3ccco3)c2=N)cc1`, the cytotoxicity is 21.9% (inactive).
Then `O=C(Cn1cc2c(n1)CCCC2)NC1CCCCCC1`, with -9.2% (inactive); and `CCOC(=O)c1c(C)oc2c1c(C=NCc1ccccn1)c(O)c1ccccc12`, with 91% (active); and `O=C(CN(C1CCCCC1)S(=O)(=O)c1ccc(Cl)cc1)NCc1ccncc1`, with -8.9% (inactive).
Turning to `O=S(=O)(Nc1cccc(-c2cn3ccsc3n2)c1)c1ccc(F)cc1`, the cytotoxicity is 33.8% (inactive).
For `CN(CC(=O)Nc1ccc(C#N)cc1)Cc1ccc(Cl)cc1`, the cytotoxicity is 6.1% (inactive).
